This is part of a sample that, as a whole, favours compounds with a hit. Of some 79,000 tested, about 15% had one in any assay. No stated cut-off is given here; in the data, active means growth inhibition above about 70%; inactive means the rest. Where a SMILES comes first, the peptide text is derived from it. The star is where a group is joined. Cbz = O=C(OCc1ccccc1)*; Boc = CC(C)(C)OC(=O)*; OSu = O=C1CCC(=O)N1O*; Bn = c1ccc(C*)cc1
Columns and labels:
[1] = NCI Yeast Anticancer Drug Screen. Data for the rad50 strain (AID 155);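 further: 0% = growth of vehicle-only cultures of the same strain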; details: S. cerevisiae rad50 strain growth inhibition; at 50.0 µM; active compounds read high
In short: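 A DNA repair-deficient yeast mutant serves as the test organism; compound-induced growth inhibition is calculated against vehicle-treated cells.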

[2] = NCI Yeast Anticancer Drug Screen. Data for the mec2-1 strain (AID 157); details: S. cerevisiae mec2-1 strain, at 50.0 µM, active compounds read high
In short: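 Each compound was tested on mec2-1 yeast, a strain altered in DNA damage repair or cell cycle control. Growth inhibition is reported relative to vehicle.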

[3] = NCI Yeast Anticancer Drug Screen. Data for the sgs1 mgt1 strain (AID 161);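 further: 0% = growth of cultures given vehicle only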; details: S. cerevisiae sgs1 mgt1 strain, at 50.0 µM, active compounds read high
In short: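 Read-out: growth inhibition vs vehicle controls. Cells: mutant yeast strain deficient in DNA damage repair.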

[4] = NCI Yeast Anticancer Drug Screen. Data for the cln2 rad14 strain (AID 165);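 further: 0% = growth equal to vehicle treated cultures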; details: S. cerevisiae cln2 rad14 strain, at 50.0 µM, active compounds read high
In short: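 Test compounds were added to cln2 rad14 yeast cultures; inhibition of growth was then determined by comparison with vehicle treatment.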

[5] = NCI Yeast Anticancer Drug Screen. Data for the bub3 strain (AID 167); details: S. cerevisiae bub3 mutant strain, at 50.0 µM, active compounds read high
In short: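 Inhibition values come from growth of compound-treated mutant yeast normalised to vehicle-treated controls.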

[6] = NCI Yeast Anticancer Drug Screen. Data for the mlh1 rad18 strain (AID 175); details: S. cerevisiae mlh1 rad18 strain growth inhibition; at 50.0 µM; active compounds read high
In short: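 Inhibition values reflect reduced growth of mutant yeast versus vehicle-treated controls following compound exposure; the mutations affect DNA damage repair.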

Measured: growth inhibition

CN(c1ccccc1)c1ccc([N+](=O)[O-])cc1[N+](=O)[O-]
inactive: [1] 7.4% | [2] -1.3% | [3] -8% | [4] 3.25% | [5] 0.8% | [6] -11.9%

CCOC(=O)c1cc2nc3ccccn3c(=O)c2cc1N
inactive: [1] -1.15% | [2] -17.5% | [3] 0.85% | [4] -36.3% | [5] -9.3% | [6] -8.45%

CC1CC=CCC1COB(OCC1CC=CCC1C)OCC1CC=CCC1C (stereo not given)
inactive: [1] 22.8% | [2] -21.5% | [3] 29.1% | [4] 23.1% | [5] 24.3% | [6] -0.25%

CC(C)=CCC/C(C)=C/Cn1c(=O)cc[nH]c1=O
inactive: [1] 10.7% | [2] -6.9% | [3] -15.8% | [4] -107% | [5] 2.15% | [6] -0.1%

Cc1cc(=O)[nH]c(N/N=C/c2ccc(O)cc2)n1
inactive: [1] -28.9% | [2] -44.5% | [3] -14.7% | [4] 2.65% | [5] -30.4% | [6] -26.8%

O=S(=O)(O)CCCCO
inactive: [1] 4.4% | [2] -29.9% | [3] 0.9% | [4] 22.2% | [5] 6.15% | [6] 10.2%

CCCCOc1ccccc1C(=O)OC
inactive: [1] 23.9% | [2] 5.55% | [3] 21.8% | [4] -0.6% | [5] 9.4% | [6] 18.5%

C/C(=N\NS(=O)(=O)c1ccc(C)cc1)c1ccc[n+]([O-])n1
inactive: [1] 4.9% | [2] -2.4% | [3] 5.8% | [4] 7.4% | [5] 6.2% | [6] -0.55%

CN(C)CCCNc1ccnc2cc([N+](=O)[O-])ccc12
inactive: [1] 10.2% | [2] 3.3% | [3] 4.4% | [4] -4.1% | [5] -1.3% | [6] -17.1%

c1cnc2[nH]cnc2n1
inactive: [1] 2.3% | [2] 0.6% | [3] -3.3% | [4] 5.75% | [5] 4.85% | [6] -10.1%

CN(CCSSCCN(C)/N=C/c1ccccc1)/N=C/c1ccccc1
inactive: [1] -30.6% | [2] -10% | [3] -26.7% | [4] -27.6% | [5] -10.7% | [6] -17.1%

O=C(CC(=O)c1ccc(-c2ccc(C(=O)CC(=O)c3ccccc3)cc2)cc1)c1ccccc1
inactive: [1] -16.4% | [2] -11% | [3] -20.4% | [4] -34.4% | [5] -1.8% | [6] -10.7%

Clc1ccccc1N=Cc1ccc(C=Nc2ccccc2Cl)cc1
inactive: [1] 26.9% | [2] 23.8% | [3] 34% | [4] 3.3% | [5] 38.5% | [6] 25.9%

CC(C)(C)OC(=O)NC(Cc1ccc(OCc2ccccc2)cc1)C(=O)NC(CCCCNC(=O)OCc1ccccc1)C(=O)NC(CCCCNC(=O)OCc1ccccc1)C(=O)ON1C(=O)CCC1=O (stereo not given) (Boc-Tyr(Bn)-Lys(Cbz)-Lys(Cbz)-OSu; configuration not given here)
inactive: [1] -1.85% | [2] 2.95% | [3] 6.6% | [4] 6.15% | [5] 8.6% | [6] 16.5%

COc1ccccc1NC(=O)C(Cc1ccccc1)NC(C)=O (stereo not given)
inactive: [1] 25.2% | [2] 3.7% | [3] -1.85% | [4] -51.5% | [5] 8.2% | [6] 2.65%

COc1ccc(C2Nc3cc(Cl)ccc3NC3=C2C(=O)CC(C)(C)C3)cc1 (stereo not given)
inactive: [1] 52.5% | [2] 30.9% | [3] 41.2% | [4] 28.6% | [5] 40.3% | [6] 54.3%

N#Cc1cccc(Br)c1
inactive: [1] -11.9% | [2] -15.8% | [3] -1% | [4] -11.4% | [5] -14.9% | [6] 13.1%

O=C1c2cc([N+](=O)[O-])ccc2-c2c(Cl)cc(NC(=O)C(F)(F)F)cc21
inactive: [1] -0.5% | [2] -11.3% | [3] 1.65% | [4] -40% | [5] 6.9% | [6] -2.55%

Cn1ncc2c(NN)nc(Cl)nc21
inactive: [1] 8.6% | [2] -18.7% | [3] -4.55% | [4] -18.4% | [5] -14.8% | [6] 7%

CC1OC(OC2C(O)CC(OC3C(O)CC(OC4CCC5(C)C(CCC6C5CCC5(C)C(C7=CC(=O)OC7)CCC65O)C4)OC3C)OC2C)CC(O)C1O (stereo not given)
inactive: [1] 7.6% | [2] 2.4% | [3] -17.5% | [4] 16.8% | [5] 6.65% | [6] 27.2%

From PubChem BioAssay (NCI)
